{"source": "the supplement of paper PMC6555819"}
{"tested_on": "FXR:RXRa (NR concentration 270 nM, RXRa partner concentration 90 nM)", "assay": "PBM binding z-score (relative to random genomic background probes); higher = stronger binding; sequences stand for … in GC…GCGATTGACAGCGTAGAATGAAGG", "method_in_brief": "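Each nuclear receptor dimer, without ligand, was incubated for 1 h on custom Agilent 4×180K protein-binding microarrays. Binding was detected with antibodies against each partner (one per run), and scanned fluorescence was regression-normalized. The binding z-scores are referenced to random human genomic background probes.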"}
{"sequence": "CGTCCAAGGTCGTAGGAGGTCAGTGAAGACAGAT", "PBM binding z-score": 4.38}
{"sequence": "TCTGCTAGGTCAACGATGATCAGCTAATCTGCTA", "PBM binding z-score": 3.12}
{"sequence": "TCAAATAGGTAAAGGTGAAAGTCGAACGATATGA", "PBM binding z-score": 0.93}
{"sequence": "TCTATTAGTTGATTAGGGCAACTGAAACAGCGGA", "PBM binding z-score": 0.195}
{"sequence": "AGAATGAGGTAATACGTAGATCAGGGAAGAAAGT", "PBM binding z-score": 0.302}
{"sequence": "ACTATTAGTTGACTTAGGACAACCGATACGACGC", "PBM binding z-score": 0.502}
{"sequence": "AGTCAAAGTTCAGGACGAAGTAACGTAAAGCACG", "PBM binding z-score": 3.85}
{"sequence": "TCTTGTAGATCAAGGGTTAAGAAAGCCGAAGCCT", "PBM binding z-score": 0.439}
{"sequence": "CGAACTAGGTCGGAACAGGACAGTGAAGGATGAT", "PBM binding z-score": -0.0248}
{"sequence": "AGAACGAGGGCAATAAGTTGATAGCACGGGTGGC", "PBM binding z-score": 0.456}
{"sequence": "AGAACGATGGCACGCTGAGTTGATAGCAGAGTAG", "PBM binding z-score": -0.77}
{"sequence": "GATACAGGGTCAGCTAGAGGACAGAGTATGGAAA", "PBM binding z-score": 4.89}
{"sequence": "TCATATAGGTAAATGCTAGGTGAAAGTGCGATCT", "PBM binding z-score": 1.14}
{"sequence": "GCTAGTTGGTCAGTAAAAGGTCAGACACCGGTCG", "PBM binding z-score": 1.99}
{"sequence": "AGAATGAGGTTACCAAACATCAGGGAAACGCTTG", "PBM binding z-score": 2.02}
{"sequence": "ACTCGGAAGACAAAGGTCAGAGCTACGCCAGTGA", "PBM binding z-score": 3.29}
{"sequence": "ACAGACAGGTTAGTGAAGGTAACTCAGCTGGACG", "PBM binding z-score": 0.616}
{"sequence": "TCTATTAGTTGACTAGGGCAACCGAAACAGCGGA", "PBM binding z-score": 0.843}
{"sequence": "ACTAGCAGGCCAAGTTTGGGTCACTTAAACAAAG", "PBM binding z-score": 0.098}
{"sequence": "CCTACTGGGCCACGAAAGCTCATTGATTCAGTGA", "PBM binding z-score": -0.608}
{"sequence": "ACTAGCAGGCCAGGTTTGGGTCACTCAAACAAAG", "PBM binding z-score": -0.191}
{"sequence": "TAGCCTACGTCAGATCGGGCCAGTATACGCTATA", "PBM binding z-score": -0.48}
